Measured values: ChEMBL document CHEMBL1857833, “Screening and optimization of specific chemical series against human African Trypanosomiasis (HAT)”
Values joined by “and” are separate entries in the source; they are usually repeats but may differ in a detail not shown here. Identical values can stand only once. Out of some 4,400 compounds screened, about 390 (8.9%) showed an effect of 50% or more. For the sample, strong results were picked, then their nearest neighbours and some compounds at random.

Tested on: Trypanosoma brucei
Assay: DNDI: Inhibition of Human African Trypanosomiasis, SBRI 427, in vitro at 2 ug.mL-1
Assay type: functional

Row | SMILES | % inhibition
1 | COC(=O)C1CCN(/C(=N\O)c2cccnc2OCc2ccccc2)CC1 | 61%
2 | O/N=C(\Nc1ccccc1)c1cccnc1Oc1ccc2ccccc2c1 | 14%
3 | CC(C)c1ccc(N/C(=N\O)c2ccnc(Oc3cccc(F)c3)c2)cc1 | -2%
4 | CC1=NCCN1/C(=N\O)c1cccnc1Oc1cccc(C(F)(F)F)c1 | 2%
5 | Cc1cc(C)cc(Oc2nc(C)ccc2/C(=N/O)N2c3ccccc3CCC2C)c1 (stereo not given) | 98%
6 | COc1cc(-c2nc(CN(C)CCc3ccccn3)co2)cc(OC)c1OC | -7%
7 | C=CCc1ccc(Oc2cc(/C(=N/O)NCc3cccnc3)ccn2)c(OC)c1 | 3%
8 | Cc1ccccc1NCc1coc(-c2ccco2)n1 | -2%
9 | Cc1ccccc1-c1nc(CN2CCN(C/C=C/c3ccccc3)CC2)co1 | -34%
10 | CCOc1ccccc1CN/C(=N\O)c1cccnc1Oc1ccc(C(C)C)cc1 | 99%
11 | Cc1ccc(CNCc2coc(-c3ccc(C(C)(C)C)cc3)n2)o1 | 0%
12 | CCCCN(CCCC)CCCNCc1coc(-c2ccco2)n1 | 20%
13 | Cc1ccc(/C(=N/O)NCC2CCCCC2)c(Oc2ccc(Cl)cc2)n1 | -11%
14 | COc1ccc(Oc2nc(C)ccc2/C(=N/O)NCc2cc(F)cc(F)c2)cc1 | -8%
15 | CC(C)(C)c1ccc(-c2nc(Cn3nc(N)cc3-c3ccccc3)co2)cc1 | 9%
16 | O/N=C(\NC1CCC1)c1ccc(Oc2ccc3ccccc3c2)nc1 | 96%
17 | Cc1ccc(/C(=N/O)NCc2ccccc2C)c(Oc2cccc(C(C)C)c2)n1 | 2%
18 | Cc1ccc(Oc2nc(C)ccc2/C(=N/O)NC2CCCC2)cc1 | 97%
19 | CC(C)(C)COc1ncccc1/C(=N/O)NCC1CCCO1 (stereo not given) | 4%
20 | CSc1ccc(Oc2nc(C)ccc2/C(=N/O)NCC(C)C)cc1C | -14%
21 | CCOc1ccc(-c2nc(CN3CC(C)OC(C)C3)co2)cc1 (stereo not given) | -8%
22 | CCN(CCC#N)Cc1coc(-c2cccc3ccccc23)n1 | 10%
23 | CCOc1ccccc1CN/C(=N\O)c1ccc(C)nc1OCc1ccccc1F | 8%

Row | SMILES | % inhibition
24 | COCC(C)N/C(=N\O)c1ccnc(Oc2ccc(Cl)cc2)c1 (stereo not given) | 99%
25 | O/N=C(\NCCN1CCOCC1)c1ccc(Oc2cc(Cl)ccc2Cl)nc1 | 34%
26 | CN1CCCC1CCN/C(=N\O)c1cccnc1Oc1ccc(Cl)cc1 (stereo not given) | -1%
27 | Cc1ccc(Oc2cc(/C(=N/O)NC3CCCC3)ccn2)c2c1CCC2 | 11%
28 | Cc1ccc(/C(=N/O)NC2CC(C)CC(C)(C)C2)c(OCc2ccccn2)n1 (stereo not given) | 56%
29 | CN1CCCC1CCNCc1coc(-c2ccccc2Br)n1 (stereo not given) | 57%
30 | COc1cccc(-c2nc(Cn3ccnc3C(C)C)co2)c1 | 5%
31 | CC(c1ccccc1)N(C)Cc1coc(-c2ccc(C(F)(F)F)cc2)n1 (stereo not given) | 7% and -11%
32 | CC1CCCCN1Cc1coc(-c2cccc3ccccc23)n1 (stereo not given) | 3%
33 | CC1(C)[C@H]2CC[C@@H](CNCc3coc(-c4ccccc4Cl)n3)[C@@H]1C2 | 35%
34 | Cc1ccc(Oc2ccc(/C(=N/O)Nc3ccccc3)cn2)c(C)c1 | 22%
35 | Fc1ccc(-c2nc(CNC3CCN(Cc4ccccc4)CC3)co2)cc1 | -17%
36 | O/N=C(/c1ccc(Oc2c(F)c(F)cc(F)c2F)nc1)N1CCN(c2ccc(F)cc2)CC1 | 22%
37 | FC(F)(F)Oc1ccc(CNCc2coc(-c3ccc(Br)cc3)n2)cc1 | 8%
38 | CC1CC(N/C(=N\O)c2cccnc2Oc2ccc(-n3cncn3)cc2)CC(C)(C)C1 (stereo not given) | 41%
39 | CCC(CC)N/C(=N\O)c1ccc(C)nc1Oc1cccc(F)c1 | 88%
40 | CCCN/C(=N\O)c1ccc(C)nc1OCc1cccc(F)c1 | 0%
41 | O/N=C(\NCc1c(F)cccc1F)c1ccc(Oc2cccc3c2CCCC3)nc1 | 15%
42 | CCOc1cccc(-c2nc(CN(C)CC#N)co2)c1 | 15%
43 | CC(C)c1ccc(Oc2ncccc2/C(=N/O)NCc2cccs2)cc1 | 100%
44 | C=CCc1ccc(Oc2ccc(/C(=N/O)NCc3ccc(OC)cc3)cn2)c(OC)c1 | 10%
45 | CC1CC(N/C(=N\O)c2cccnc2OCC(C)(C)C)CC(C)(C)C1 (stereo not given) | 44%
46 | C=C(C)CN(CC)Cc1coc(-c2cccc3ccccc23)n1 | -7%

Row | SMILES | % inhibition
47 | CCOc1ccc(Oc2cc(/C(=N/O)NC3CCCCC3)ccn2)cc1 | 51%
48 | Clc1ccccc1-c1nc(CN2CCCCCCC2)co1 | 14%
49 | COc1ccc(Oc2ncccc2/C(=N/O)N2C(C)CCC2C)cc1 (stereo not given) | -10%
50 | CN(CCCNCc1coc(-c2cccc(F)c2)n1)c1ccccc1 | 5%
51 | NCCc1cn(Cc2coc(-c3ccccc3Br)n2)cn1 | -5%
52 | Cc1cccc(-c2nc(CNCc3ccc(C(C)(C)C)cc3)co2)c1 | -9%
53 | CSc1ccc(Oc2cc(/C(=N/O)NCc3ccncc3)ccn2)cc1 | 9%
54 | COc1cc(CN(C)Cc2coc(-c3cccc4ccccc34)n2)cc(OC)c1OC | -3%
55 | COCCN/C(=N\O)c1cccnc1Oc1ccc(OC)cc1 | 8%
56 | O/N=C(/c1ccnc(Oc2ccc(Cl)cc2)c1)N1CCCCCC1 | 18%
57 | Cc1cc(C)cc(CN/C(=N\O)c2ccc(Oc3cc(Cl)ccc3Cl)nc2)c1 | -11%
58 | Cc1ccc(Oc2nc(C)ccc2/C(=N/O)NCCN2CCCCC2)c(C)c1 | 0%
59 | CCOc1ccccc1-c1nc(CN(C)C2CCN(C)CC2)co1 | -1%
60 | Cc1ccc(-c2nc(CNC(C)C(C)C)co2)cc1 (stereo not given) | 41% and 29%
61 | COCCN/C(=N\O)c1ccnc(Oc2ccc(Cl)cc2)c1 | 55%
62 | O/N=C(/c1ccnc(Oc2ccc(F)c(Cl)c2)c1)N1CCN(c2ccccc2)CC1 | 58%
63 | CC(C)COc1ncccc1/C(=N/O)Nc1ccc(C(C)C)cc1 | 2%
64 | O/N=C(/c1cccnc1Oc1ccc(F)cc1)N1Cc2ccccc2C1 | 4%
65 | O/N=C(\NCc1c(F)cccc1F)c1cccnc1Oc1c(F)cccc1F | 95%
66 | Cc1cc(Oc2ccc(/C(=N/O)NC3CCCCC3)cn2)cc(C(C)C)c1 | 17%
67 | CCCCN(CCC#N)Cc1coc(-c2ccc(O)cc2)n1 | -26%
68 | CCOc1ccccc1-c1nc(Cn2ccnc2CC)co1 | -1%
69 | COc1ccccc1Oc1ncccc1/C(=N/O)N1C(C)CCCC1C (stereo not given) | 9%

Row | SMILES | % inhibition
70 | Brc1ccccc1-c1nc(CNC23C[C@H]4C[C@@H](C2)C[C@@H](C3)C4)co1 | 48%
71 | Cc1ccc(CNCc2coc(-c3ccccc3Br)n2)o1 | 3%
72 | Cc1ccccc1CN/C(=N\O)c1cccnc1Oc1cc(Cl)ccc1Cl | 99%
73 | CC1CCCCC1NCc1coc(-c2ccccc2Cl)n1 (stereo not given) | -2%
74 | CC(NCc1coc(-c2ccccc2Br)n1)c1cccc2ccccc12 (stereo not given) | 9% and -3%
75 | O/N=C(/c1cccnc1Oc1ccccc1OCc1ccccc1)N1CCOCC1 | -16%
76 | CSc1ccc(Oc2nc(C)ccc2/C(=N/O)NCC2CC2)cc1C | 14%
77 | O/N=C(\NC1CCc2ccccc21)c1cccnc1Oc1ccc(-n2cncn2)cc1 (stereo not given) | 31%
78 | CC(C)c1cccc(Oc2cc(/C(=N/O)N3CCC=N3)ccn2)c1 | 53%
79 | O/N=C(\NC1CCc2ccccc21)c1ccc(Oc2ccc(Cl)cc2)nc1 (stereo not given) | -11%
80 | C/C(=C\C#N)N/C(=N\O)c1ccnc(Oc2cc(C)ccc2C(C)C)c1 | 21%
81 | Cc1ccc(-c2nc(CN(c3ccccc3)C(C)C)co2)cc1 | 23%
82 | COc1ccc(-c2nc(CNC3CCCC(C)C3C)co2)cc1 (stereo not given) | 2%
83 | Cc1ccc(/C(=N/O)N2CCCCCC2)c(OCc2ccccn2)n1 | 28%
84 | COc1cccc(-c2nc(CNCc3ccccc3C(F)(F)F)co2)c1 | 20%
85 | CN1CCC(N(C)Cc2coc(-c3cccc4ccccc34)n2)CC1 | 69%
86 | CC1CC(C)CN(Cc2coc(-c3cccc4ccccc34)n2)C1 (stereo not given) | 28%
87 | Cc1ccc2cccc(Oc3cc(/C(=N/O)N4C(C)CCCC4C)ccn3)c2n1 (stereo not given) | 19%
88 | Cc1ccc(/C(=N/O)NCCC2CCCN2C)c(OCc2ccccc2)n1 (stereo not given) | 22%
89 | O/N=C(/c1ccnc(Oc2ccc(F)c(Cl)c2)c1)N1CCCCC1 | 8%
90 | COc1ccc(Oc2nc(C)ccc2/C(=N/O)NCC2CC2)cc1 | 24%
91 | Cc1ccc(Oc2ccc(/C(=N/O)NC3CCCC3)cn2)c(C)c1 | 91%
92 | O/N=C(/c1ccc(Oc2cccc3cccnc23)nc1)n1ccnc1 | -3%

Row | SMILES | % inhibition
93 | CN(/C(=N\O)c1cccnc1OCc1cccc(F)c1)c1ccccc1 | 98%
94 | COc1ccc(CN/C(=N\O)c2ccc(C)nc2Oc2ccc(F)cc2)cc1 | 30%
95 | Cc1ccc(/C(=N/O)NC2CCCC2)c(Oc2ccc(F)cc2)n1 | 23%
96 | O=[N+]([O-])c1ccc(N2CCN(Cc3coc(-c4cccc(F)c4)n3)CC2)cc1 | -6%
97 | COc1ccc(Oc2nc(C)ccc2/C(=N/O)N(C)c2ccccc2)cc1 | -6%
98 | O/N=C(\NCc1cc(F)cc(F)c1)c1ccc(Oc2c(F)c(F)cc(F)c2F)nc1 | 10%
99 | Cc1ccc(/C(=N/O)NCC(C)C)c(Oc2ccc3ccccc3c2)n1 | 13%
100 | Cn1nc(C(C)(C)C)cc1NCc1coc(-c2ccc(C(C)(C)C)cc2)n1 | -5%
101 | Cc1ccc(N2CCN(Cc3coc(-c4ccc(OC(F)(F)F)cc4)n3)CC2)cc1C | 23%
102 | CC1CC(C)CN(/C(=N\O)c2cccnc2Oc2ccccc2)C1 (stereo not given) | 10%
103 | Cc1cccc(-c2nc(CNC34C[C@H]5C[C@@H](C3)C[C@@H](C4)C5)co2)c1 | 35%
104 | CCOc1ccc(-c2nc(CN(C)CCc3ccccc3)co2)cc1 | 10%
105 | O/N=C(\NCc1c(F)cccc1F)c1cccnc1OCc1ccccc1 | 23%
106 | COc1ccc(-c2nc(CN(C)c3ccc(OC)cc3)co2)cc1 | 6%
107 | CSc1ccc(Oc2ccc(/C(=N/O)NCc3ccccc3F)cn2)cc1 | 95%
108 | CCOc1ccc(Oc2cc(/C(=N/O)NCc3ccccc3OC)ccn2)cc1 | 0%
109 | O/N=C(\NCC1CCCO1)c1cccnc1Oc1c(F)c(F)cc(F)c1F (stereo not given) | 1%
110 | O/N=C(\NCc1ccccc1)c1cccnc1Oc1c(F)cccc1F | 3%
111 | CCOc1ccccc1CN/C(=N\O)c1cccnc1OC1CCC1 | 5%
112 | CC(C)COc1ncccc1/C(=N/O)NCc1c(F)cccc1F | -9%
113 | COCC(C)N/C(=N\O)c1ccc(Oc2cc(C)cc(C(C)C)c2)nc1 (stereo not given) | 18%
114 | CCC(C)(C)N/C(=N\O)c1ccc(C)nc1Oc1cc(Cl)ccc1Cl | 63%
115 | O/N=C(\NCC1CCCCC1)c1ccnc(Oc2ccc(Cl)cc2)c1 | 98%
